Assay results published in the supplement of paper PMC8728848.
Many of the other results were omitted from the sample, so the strongest signals are more common in it than they were.

Experiments:
Assay in all cases: glycan array binding signal (z-score within array); higher = stronger binding
Settings in all cases: glycan notation: IUPAC condensed, linker removed
[1] = system: Neu5Ac(a2-3)Gal6S(b1-4)GlcNAc
Method in brief: (§1)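 Columns mapping to the same glycan were averaged after glycan names were converted to IUPAC-condensed notation. The data come from 3228 arrays in the Consortium for Functional Glycomics database, limited to those with an available protein sequence. Binding is reported as a within-array Z-score averaged across arrays of one protein sequence and across linkers.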

[2] = system: Neu5Ac(a2-6)Gal(b1-4)GlcNAc(b1-2)Man(a1-6)Man(b1-4)GlcNAc(b1-4)GlcNAc
Method in brief: as §1

[3] = system: Neu5Ac(a2-6)Gal(b1-4)GlcNAc(b1-3)Gal(b1-4)GlcNAc(b1-3)Gal(b1-4)GlcNAc(b1-2)Man(a1-3)[Neu5Ac(a2-6)Gal(b1-4)GlcNAc(b1-3)Gal(b1-4)GlcNAc(b1-3)Gal(b1-4)GlcNAc(b1-2)Man(a1-6)]GalNAc
Method in brief: as §1

[4] = system: Neu5Ac(a2-6)Gal(b1-4)GlcNAc(b1-3)Gal(b1-4)GlcNAc(b1-6)[Gal(b1-3)]GalNAc
Method in brief: as §1

[5] = system: Neu5Ac(a2-3)[GalNAc(b1-4)]Gal(b1-4)Glc
Method in brief: as §1

[6] = system: Neu5Ac(a2-3)[Neu5Ac(a2-6)]GalNAc
Method in brief: as §1

[7] = system: Neu5Ac(a2-6)Gal(b1-4)GlcNAc(b1-2)Man(a1-3)[GlcNAc(b1-2)Man(b1-4)GlcNAc(b1-2)Man(a1-6)]Man(b1-4)GlcNAc(b1-4)GlcNAc
Method in brief: as §1

[8] = system: Neu5Ac(a2-6)Gal(b1-4)GlcNAc(b1-3)Gal(b1-4)GlcNAc
Method in brief: as §1

[9] = system: Neu5Ac(a2-6)Gal(b1-4)GlcNAc(b1-3)GalNAc
Method in brief: as §1

[10] = system: Neu5Ac(a2-3)Gal6S(b1-4)[Fuc(a1-3)]GlcNAc6S(b1-3)Gal(b1-4)Glc
Method in brief: as §1

[11] = system: Neu5Ac(a2-6)Gal(b1-4)GlcNAc(b1-2)Man(a1-3)[Neu5Ac(a2-6)Gal(b1-4)GlcNAc(b1-2)Man(a1-6)]Man(b1-4)GlcNAc(b1-4)GlcNAc
Method in brief: as §1

[12] = system: Neu5Ac(a2-6)Gal(b1-4)GlcNAc(b1-2)Man(a1-3)[Neu5Gc(a2-6)Gal(b1-4)GlcNAc(b1-2)Man(a1-6)]Man(b1-4)GlcNAc(b1-4)GlcNAc
Method in brief: as §1

[13] = system: Neu5Ac(a2-6)Gal(b1-4)GlcNAc(b1-2)[Neu5Ac(a2-3)Gal(b1-4)GlcNAc(b1-4)]Man(a1-3)[Neu5Ac(a2-3)Gal(b1-4)GlcNAc(b1-2)Man(a1-6)]Man(b1-4)GlcNAc(b1-4)GlcNAc
Method in brief: as §1

Neu5Ac(a2-3)GalNAc = system: Neu5Ac(a2-3)GalNAc
Method in brief: as §1

[14] = system: Neu5Ac(a2-6)Gal(b1-4)GlcNAc(b1-2)Man(a1-6)[Gal(b1-4)GlcNAc(b1-2)Man(a1-3)]Man(b1-4)GlcNAc(b1-4)GlcNAc
Method in brief: as §1

[15] = system: Neu5Ac(a2-6)Gal(b1-4)GlcNAc(b1-3)Gal(b1-3)GlcNAc
Method in brief: as §1

[16] = system: Neu5Ac(a2-6)Gal(b1-4)GlcNAc(b1-2)Man(a1-3)[Neu5Ac(a2-6)Gal(b1-4)GlcNAc(b1-2)Man(a1-6)]Man(b1-4)GlcNAc(b1-4)[Fuc(a1-6)]GlcNAc
Method in brief: as §1

[17] = system: Neu5Ac(a2-6)Gal(b1-4)GlcNAc(b1-2)[Neu5Ac(a2-6)Gal(b1-4)GlcNAc(b1-6)]Man(a1-6)[Neu5Ac(a2-6)Gal(b1-4)GlcNAc(b1-2)Man(a1-3)][GlcNAc(b1-4)]Man(b1-4)GlcNAc(b1-4)GlcNAc
Method in brief: as §1

[18] = system: Neu5Ac(a2-6)Gal(b1-4)GlcNAc(b1-3)Gal(b1-4)[Fuc(a1-3)]GlcNAc(b1-3)Gal(b1-4)[Fuc(a1-3)]GlcNAc
Method in brief: as §1

With Epa22 the “glycan array binding signal (z-score)” value [1] was -0.771, the “glycan array binding signal (z-score)” value [2] was 0.268 and the “glycan array binding signal (z-score)” value [3] was 3.15. For the same substance, the “glycan array binding signal (z-score)” value [4] was 0.044.
In the case of “SpGH101 (Streptococcus pneumoniae), Q8DR60”, the “glycan array binding signal (z-score)” value [1] is reported as -0.178, the “glycan array binding signal (z-score)” value [5] is reported as -0.199 and the “glycan array binding signal (z-score)” value [6] is reported as -0.195. The “glycan array binding signal (z-score)” value [7] was 0.015, the “glycan array binding signal (z-score)” value [8] was -0.199 and the “glycan array binding signal (z-score)” value [9] was 2.23.
MIC3-MAR1b (Eimeria tenella), B6VCV4 was tested, and the “glycan array binding signal (z-score)” value [10] was 0.282, the “glycan array binding signal (z-score)” value [11] was 4.75 and the “glycan array binding signal (z-score)” value [12] was 0.504. The “glycan array binding signal (z-score)” value [13] was 2.99.
With BambL (Burhholderia ambifaria), Q0B4G1 the “glycan array binding signal (z-score)” value (Neu5Ac(a2-3)GalNAc) was -0.313 and the “glycan array binding signal (z-score)” value [14] was -0.317.
LcI (Legionella pneumophila) was tested, and the “glycan array binding signal (z-score)” value [6] was -0.437 and the “glycan array binding signal (z-score)” value [15] was 0.02.
In the case of MIC3-MAR5 (Eimeria tenella), B6VCV4, the “glycan array binding signal (z-score)” value [11] is reported as 1.71.
For Wza (Escherichia coli), P0A930, the “glycan array binding signal (z-score)” value [16] was -0.578.
In the case of AgI/IIC123-GFP (Streptococcus mutans), the “glycan array binding signal (z-score)” value [17] is reported as 3.72.
In the case of “SiiE (Salmonella typhimurium), A0A0H3NVH0”, the “glycan array binding signal (z-score)” value [15] is reported as 2.56.
In the case of “AgI/II Vhelical-GFP (Streptococcus mutans)”, the “glycan array binding signal (z-score)” value [3] is reported as 1.12 and the “glycan array binding signal (z-score)” value [18] is reported as 1.26.
